# Some of the results follow. Activity calls are given as the source filed them.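 How the source made its calls, unless noted: active means inhibition reaching about 45% at 4 µM in either replicate (limit read from the data); inactive means the rest.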
# What was measured:
# [1] = lowers stimulated NF-kB luciferase signal in Jurkat – cell-based, luminescence, single concentration, T-cell NF-kB inhibitor project, confirmation (AID 435020); settings: PMA/ionomycin-induced, 16 h, at 4 µM, stronger effect = higher value;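 further: plate controls were PMA/ionomycin stimulated DMSO wells for no effect and unstimulated DMSO wells for full effect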
# [2] = molecular target: 72 kDa type IV collagenase (Homo sapiens) (UniProt P08253); experiment: human MMP-2 inhibitors, single-point check – biochemical, fluorescence, single concentration, counter-screen for CSN deneddylation inhibitor project, confirmation (AID 720655;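 active means corrected plate-normalized z-score of 5 or more, or -5 or less, or inhibition of 15% or more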;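 further: plate controls were DMSO wells with enzyme for no effect and buffer wells lacking MMP-2 for full effect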); settings: recombinant MMP-2, FRET substrate fluorescence, 60 min; at 16.6 µM
# Sequence of 72 kDa type IV collagenase (Homo sapiens) (P08253 whole entry, looked up): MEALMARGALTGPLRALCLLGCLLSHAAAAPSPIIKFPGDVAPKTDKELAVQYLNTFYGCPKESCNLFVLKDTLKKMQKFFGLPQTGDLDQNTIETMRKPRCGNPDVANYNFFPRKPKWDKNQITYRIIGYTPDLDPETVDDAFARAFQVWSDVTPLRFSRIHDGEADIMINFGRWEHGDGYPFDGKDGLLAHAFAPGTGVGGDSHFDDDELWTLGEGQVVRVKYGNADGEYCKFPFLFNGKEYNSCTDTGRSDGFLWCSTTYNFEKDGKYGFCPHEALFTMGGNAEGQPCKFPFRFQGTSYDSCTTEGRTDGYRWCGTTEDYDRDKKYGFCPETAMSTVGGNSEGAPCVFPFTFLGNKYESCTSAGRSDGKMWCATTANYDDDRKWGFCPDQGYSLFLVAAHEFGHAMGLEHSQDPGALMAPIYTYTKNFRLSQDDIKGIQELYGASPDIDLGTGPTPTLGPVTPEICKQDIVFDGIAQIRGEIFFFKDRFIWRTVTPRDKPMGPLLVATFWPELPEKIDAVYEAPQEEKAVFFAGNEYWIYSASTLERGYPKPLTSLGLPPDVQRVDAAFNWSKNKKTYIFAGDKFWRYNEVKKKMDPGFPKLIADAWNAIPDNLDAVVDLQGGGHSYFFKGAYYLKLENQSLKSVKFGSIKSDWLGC
# [3] = molecular target: Prothrombin (Bos taurus) (UniProt P00735); experiment: thrombin cleavage blockers, FP readout – biochemical, fluorescence polarization, single concentration, counter-screen for CSN deneddylation inhibitor project, confirmation (AID 720656;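 active means inhibition at or above a set limit, with a fluorescence interference ratio between 0.5 and a set maximum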); settings: bovine thrombin cleavage of Ub4-pepOG, at 16.6 µM, stronger effect = higher value
# Sequence of Prothrombin (Bos taurus) (P00735 whole entry, looked up): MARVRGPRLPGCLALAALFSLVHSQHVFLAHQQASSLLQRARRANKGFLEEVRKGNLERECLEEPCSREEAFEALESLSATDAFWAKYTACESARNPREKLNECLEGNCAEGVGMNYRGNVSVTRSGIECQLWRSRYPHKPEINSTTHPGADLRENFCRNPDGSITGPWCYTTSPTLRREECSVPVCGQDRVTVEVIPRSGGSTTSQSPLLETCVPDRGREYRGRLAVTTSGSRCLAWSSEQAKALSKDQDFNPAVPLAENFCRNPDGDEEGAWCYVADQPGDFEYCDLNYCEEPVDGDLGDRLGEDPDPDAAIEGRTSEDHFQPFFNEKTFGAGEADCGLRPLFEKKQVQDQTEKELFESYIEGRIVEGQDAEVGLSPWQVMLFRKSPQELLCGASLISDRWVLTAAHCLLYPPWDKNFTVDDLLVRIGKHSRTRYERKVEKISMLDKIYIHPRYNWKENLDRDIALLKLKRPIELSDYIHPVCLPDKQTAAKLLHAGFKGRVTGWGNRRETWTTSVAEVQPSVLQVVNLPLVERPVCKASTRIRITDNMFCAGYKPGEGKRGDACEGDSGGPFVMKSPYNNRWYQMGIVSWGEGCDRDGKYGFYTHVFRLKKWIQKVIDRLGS
# [4] = PERK-eIF2a-CHOP pathway stimulators, retested – cell-based, CHO-CHOP luciferase reporter, single concentration, confirmation (AID 463112; in the data active means activation above about 33%;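 further: 0% = DMSO wells and 100% = tunicamycin 10 µg/mL wells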); settings: CHO-CHOP cells, CHOP-luciferase reporter luminescence; at 10 µM; stronger effect = higher value; percent of tunicamycin response, DMSO as zero
# [5] = molecular target: Protein Mdm4 (Homo sapiens) + E3 ubiquitin-protein ligase Mdm2 (Homo sapiens) (UniProt O15151+Q00987); experiment: human Mdm2/MdmX binding disruption – cell-based, luminescence, single concentration, set 2, confirmation (AID 504601;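 active means mean inhibition of the luminescence signal across two replicates at or above 26 percent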); settings: SaOS-2 split-luciferase Mdm2/MdmX complementation, at 8 µM, stronger effect = higher value
# Sequence of Protein Mdm4 (Homo sapiens) + E3 ubiquitin-protein ligase Mdm2 (Homo sapiens) (O15151 whole entry, looked up): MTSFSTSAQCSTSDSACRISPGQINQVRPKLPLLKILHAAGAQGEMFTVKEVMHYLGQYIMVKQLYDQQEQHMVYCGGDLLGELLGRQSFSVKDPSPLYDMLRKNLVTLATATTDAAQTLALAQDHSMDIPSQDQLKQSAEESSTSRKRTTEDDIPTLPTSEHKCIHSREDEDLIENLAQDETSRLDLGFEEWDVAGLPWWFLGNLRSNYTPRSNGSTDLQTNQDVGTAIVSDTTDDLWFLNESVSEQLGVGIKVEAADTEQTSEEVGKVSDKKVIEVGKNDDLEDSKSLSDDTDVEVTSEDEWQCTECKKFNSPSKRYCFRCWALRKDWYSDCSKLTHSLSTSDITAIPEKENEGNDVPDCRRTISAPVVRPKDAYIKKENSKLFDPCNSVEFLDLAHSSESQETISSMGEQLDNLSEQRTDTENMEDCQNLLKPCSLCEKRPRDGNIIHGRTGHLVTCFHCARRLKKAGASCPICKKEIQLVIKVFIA
# Sequence of Protein Mdm4 (Homo sapiens) + E3 ubiquitin-protein ligase Mdm2 (Homo sapiens) (Q00987 whole entry, looked up): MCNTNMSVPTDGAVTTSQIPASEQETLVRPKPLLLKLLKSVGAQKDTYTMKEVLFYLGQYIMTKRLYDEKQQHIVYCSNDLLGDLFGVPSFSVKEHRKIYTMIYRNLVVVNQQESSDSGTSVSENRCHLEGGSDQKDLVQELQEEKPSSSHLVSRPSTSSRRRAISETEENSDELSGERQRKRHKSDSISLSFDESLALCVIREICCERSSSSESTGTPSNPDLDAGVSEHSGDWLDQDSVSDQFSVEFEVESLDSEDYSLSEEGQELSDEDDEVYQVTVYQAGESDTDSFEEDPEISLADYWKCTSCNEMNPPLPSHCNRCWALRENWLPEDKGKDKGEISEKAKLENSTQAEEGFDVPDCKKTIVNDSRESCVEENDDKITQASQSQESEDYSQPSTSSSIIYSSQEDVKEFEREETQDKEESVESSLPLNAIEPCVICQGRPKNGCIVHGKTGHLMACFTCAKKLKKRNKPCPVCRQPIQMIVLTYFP
# [6] = inhibition of PEG-3 promoter luciferase signal – cell-based, HeLa, luciferase reporter, single concentration, confirmation (AID 602417;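 active means at 20 µM dose, 40% or more inhibition averaged across four replicates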); settings: HeLa PEG-Prom luciferase reporter, luminescence, overnight; at 20 µM; stronger effect = higher value
# [7] = molecular target: PEG-3 (UniProt Q6IN02); experiment: inhibition of PEG-3 promoter-driven reporter – cell-based, HeLa, luciferase, CREF/GAPDH counter-screen panel, dose response (AID 624167); settings: CREF/GAPDH counter-screens; HeLa PEG-Prom luciferase reporter, overnight, run 1, dose range 1, at 100 µM (top of the series) unless noted
# Sequence of PEG-3 (Q6IN02 whole entry, looked up): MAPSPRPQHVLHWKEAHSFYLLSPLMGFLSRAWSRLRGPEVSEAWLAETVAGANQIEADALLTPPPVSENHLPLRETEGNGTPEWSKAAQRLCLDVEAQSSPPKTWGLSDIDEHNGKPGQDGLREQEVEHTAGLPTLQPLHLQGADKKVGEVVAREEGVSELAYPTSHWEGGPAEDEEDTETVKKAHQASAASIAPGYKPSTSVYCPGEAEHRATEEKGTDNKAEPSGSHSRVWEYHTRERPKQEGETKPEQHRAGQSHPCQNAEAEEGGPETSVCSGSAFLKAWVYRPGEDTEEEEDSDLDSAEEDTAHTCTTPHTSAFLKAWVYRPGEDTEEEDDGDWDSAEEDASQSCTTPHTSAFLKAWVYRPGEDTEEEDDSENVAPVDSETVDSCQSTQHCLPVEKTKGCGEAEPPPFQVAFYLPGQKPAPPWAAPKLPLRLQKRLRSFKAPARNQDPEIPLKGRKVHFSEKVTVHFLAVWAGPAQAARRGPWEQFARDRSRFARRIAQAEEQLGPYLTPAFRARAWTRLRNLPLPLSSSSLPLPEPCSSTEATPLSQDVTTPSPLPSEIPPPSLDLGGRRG
# [8] = molecular target: PEG-3 (UniProt Q6IN02); experiment: as above; settings: CREF/GAPDH counter-screens; HeLa PEG-Prom luciferase reporter, overnight, run 2, dose range 1, at 100 µM (top of the series) unless noted
# [9] = test system: Rat fibroblasts (CREF); experiment: as above; settings: CREF/GAPDH counter-screens; run 1, dose range 1, at 100 µM (top of the series)
# [10] = test system: Rat fibroblasts (CREF); experiment: as above; settings: CREF/GAPDH counter-screens; run 2, dose range 1, at 100 µM (top of the series)
# [11] = apoptosome-driven caspase-3 activation blockers – biochemical, fluorescence, DEVD-Rh110, 20 µM, confirmation (AID 504614;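 active means mean inhibition of at least 40% at 20 µM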;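 further: plate controls were DMSO wells for no effect and DEVD-CHO caspase inhibitor control wells for full effect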); settings: reconstituted apoptosome, caspase-3 DEVD-Rh110 fluorescence; at 20 µM; stronger effect = higher value
# [12] = detection-step artefacts after completed caspase reaction – biochemical, fluorescence, Rh110, 20 µM, artefact control for Apaf-1 inhibitor project, confirmation (AID 504615;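 active means signal rise of 40% or more at 20 µM, treated as a fluorescence artifact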); settings: quenched caspase reaction, at 20 µM, stronger effect = higher value
# [13] = molecular target: Tumor necrosis factor receptor superfamily member 10B (Homo sapiens) (UniProt O14763); experiment: viability loss of caspase-8 NB7 cells with TRAIL – with/without TRAIL, luminescence panel, confirmation (AID 651596; in the data active means activity above about 50%); settings: NB7 neuroblastoma + caspase-8, TRAIL sensitization, NB7 Caspase-8, with TRAIL, mean of runs, at 10 µM, stronger effect = higher value
# Sequence of Tumor necrosis factor receptor superfamily member 10B (Homo sapiens) (O14763 whole entry, looked up): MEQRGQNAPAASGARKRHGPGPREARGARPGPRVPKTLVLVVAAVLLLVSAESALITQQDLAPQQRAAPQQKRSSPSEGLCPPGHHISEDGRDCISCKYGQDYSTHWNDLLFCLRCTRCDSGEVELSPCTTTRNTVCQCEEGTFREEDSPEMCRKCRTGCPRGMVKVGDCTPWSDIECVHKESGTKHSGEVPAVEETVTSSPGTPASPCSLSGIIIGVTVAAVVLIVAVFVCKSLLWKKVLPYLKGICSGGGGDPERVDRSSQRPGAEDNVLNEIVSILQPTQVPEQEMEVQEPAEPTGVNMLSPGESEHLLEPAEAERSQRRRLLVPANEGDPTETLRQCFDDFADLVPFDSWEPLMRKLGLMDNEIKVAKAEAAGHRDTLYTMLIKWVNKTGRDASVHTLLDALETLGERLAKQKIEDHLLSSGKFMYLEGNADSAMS
# [14] = as above; settings: NB7 neuroblastoma + caspase-8, without TRAIL, NB7 Caspase-8, without TRAIL, mean of runs, at 10 µM
# [15] = molecular target: Carboxy-terminal domain RNA polymerase II polypeptide A small phosphatase 1 (Homo sapiens) (UniProt Q9GZU7); experiment: SCP1 melting temperature change from compounds – biophysical, differential scanning fluorimetry, orthogonal assay for Scp-1 inhibitor project, confirmation (AID 540329;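 active means substances whose mean melting-temperature shift, as a percentage of the reference inhibitor's shift, reaches about 5.3%, limit read from the data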;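 further: 0% = Tm of DMSO wells and 100% = Tm with sodium orthovanadate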); settings: Recombinant SCP1, Sypro Orange thermal shift Tm; at 40 µM; stronger effect = higher value
# Sequence of Carboxy-terminal domain RNA polymerase II polypeptide A small phosphatase 1 (Homo sapiens) (Q9GZU7 76-261 limits assumed): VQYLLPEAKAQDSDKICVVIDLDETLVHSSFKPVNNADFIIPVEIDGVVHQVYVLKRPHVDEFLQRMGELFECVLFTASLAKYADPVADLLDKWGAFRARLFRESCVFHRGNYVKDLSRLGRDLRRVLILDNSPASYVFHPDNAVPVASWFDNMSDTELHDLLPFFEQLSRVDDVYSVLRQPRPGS
# [16] = Brca1-Bard1 BiLC signal decrease – luminescence, single concentration, counter-screen for Mdm2/MdmX interaction inhibitor project, confirmation (AID 504668; call rule not given here); settings: Brca1/Bard1 bimolecular luciferase complementation counterscreen, at 8 µM, stronger effect = higher value
# [17] = molecular target: COP9 signalosome complex subunit 5 (Homo sapiens) (UniProt Q92905); experiment: blockers of CSN-driven cullin deneddylation – biochemical, fluorescence polarization, single concentration, SCF-Nedd8OG substrate, confirmation (AID 720654; in the data active means inhibition above about 50%;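 further: 0% = DMSO with enzyme and 100% = no enzyme wells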); settings: Csn5 deneddylation of SCF-Nedd8OG, 90 min, at 16.6 µM, stronger effect = higher value
# Sequence of COP9 signalosome complex subunit 5 (Homo sapiens) (Q92905 whole entry, looked up, one chain of several): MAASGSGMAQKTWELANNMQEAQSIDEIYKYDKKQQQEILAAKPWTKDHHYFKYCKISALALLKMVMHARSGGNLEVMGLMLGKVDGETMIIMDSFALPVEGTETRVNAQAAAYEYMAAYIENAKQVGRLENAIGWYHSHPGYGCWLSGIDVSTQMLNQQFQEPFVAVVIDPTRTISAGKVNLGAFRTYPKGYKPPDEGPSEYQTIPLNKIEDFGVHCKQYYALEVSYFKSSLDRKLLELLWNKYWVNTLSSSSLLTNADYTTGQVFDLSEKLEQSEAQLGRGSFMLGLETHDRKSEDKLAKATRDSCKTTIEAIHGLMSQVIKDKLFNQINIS
smiles,measurement,setting,value
Cn1ccc(=Nc2ccc(NC(=O)c3ccc(N=c4ccn(C)c5ccc([N+](=O)[O-])cc45)cc3)cc2)cc1,inhibition,[1],-15.3% (inactive)
same,inhibition,[2],61.8% (active)
same,inhibition,[3],-10.3% (inactive)
Cc1ccc(Oc2nc(-c3ccccn3)nc3ccccc23)cc1,activation,[4],1.5% (inactive)
OCCCNc1nccc(-c2cc(Nc3cccc(Cl)c3)ncn2)n1,inhibition,[1],97% (active)
same,inhibition,[5],102% (active)
same,inhibition,[6],97.6% (active)
same,inhibition,[7],94%
same,inhibition,[8],97.4%
same,inhibition,[9],14.7%
same,inhibition,[10],62.3%
Cc1cc(C(=O)CCl)c(C)n1CC1COc2ccccc2O1 (stereo unspecified),activation,[4],60.3% (active)
CCOc1[nH]n(-c2ccc(Cl)cc2)c(=O)c1C=Nc1ccc(O)cc1,inhibition,[1],6% (inactive)
same,inhibition,[11],14.8% (inactive)
same,activation (fluorescence interference),[12],5.36% (inactive)
NC(N)=N/N=C/c1ccc(OCc2ccc(Cl)cc2Cl)cc1,inhibition,[1],-12.9% (inactive)
same,inhibition,[5],102% (active)
same,inhibition,[11],35.8% (inactive)
same,activation (fluorescence interference),[12],-0.23% (inactive)
same,activity,[13],58.8%
same,activity,[14],95.5%
N/C(=N\OC(=O)N1c2ccccc2Sc2ccccc21)c1ccc(Br)cc1,inhibition,[1],6.45% (inactive)
same,thermal shift relative to vanadate control,[15],-22.1% (inactive)
CC(C)(C)c1ccc(Oc2ccc(N)cc2)cc1,inhibition,[1],11.6% (inactive)
same,inhibition,[6],86.3% (active)
same,inhibition,[7],99.3%
same,inhibition,[8],99.2%
same,inhibition,[9],60.1%
same,inhibition,[10],83.1%
COc1cccc(/C=N/NC(=O)c2[nH]nc3c2CCc2ccccc2-3)c1O,inhibition,[1],39.9% (inactive)
same,inhibition,[16],27% (active)
same,inhibition,[17],20.6% (inactive)
same,inhibition,[2],34.7% (active)
same,inhibition,[3],30.2% (active)
CCCc1cc(=S)n2c([nH]c3ccccc32)c1C#N,activation,[4],-0.45% (inactive)
COc1cc(/C=C2/C(=O)ON=C2C)ccc1OCc1ccccc1F,activation,[4],3.58% (inactive)
